In PubChem BioAssay one finds composite z-score and z-score data, which are given here for six compounds.

For experiment [1], the system named is Plasmodium falciparum Sir2 (PF13_0152, Sir2A). In words: pfSir2 binders on small-molecule microarrays, primary screen, biochemical, small-molecule microarray, 635 nm fluorescence (AID 1098).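 Further: score merges spot fluorescence intensity with its signal-to-noise ratio.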 The conditions noted are these: small-molecule microarray binding, fluorescence 635 nm; higher = more signal.
A short description of experiment [2]: small-molecule microarray binders of probe aDKK1, primary screen, biochemical, biotinylated probe, 635/667 nm fluorescence (AID 1099).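 Further: score merges 667nm spot fluorescence with signal to noise across triplicate slides.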 The note with it: higher = more signal.
Experiment [3] in a line: small-molecule microarray binders of probe aCHRDL2, primary screen, biochemical, biotinylated probe, 635/667 nm fluorescence (AID 1100). The conditions noted are these: higher = more signal.
A short description of experiment [4]: splicing luciferase reporter signal modulators, primary screen, spliceosome inhibition project, cell-based, HEK293, splice +/- reporter (AID 1101).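 Further: HEK293 cells carrying a splicing-competent luciferase reporter gene; test concentration not given here.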 The note with it: luminescence, 24 h, higher = more signal, called active from +8 up or from −8 down. For orientation: A reporter such as luciferase makes a cellular process visible.
Experiment [5] has as its target Fibroblast growth factor 10 (Homo sapiens) (UniProt O15520). Nature of the experiment: FGF10 binders on small-molecule microarrays, primary screen, biochemical, small-molecule microarray, 635 nm fluorescence (AID 1102). The note with it: FGF10 binding, fluorescence 635 nm, higher = more signal.
Experiment [6] has as its system glycogen synthase kinase-3 (GSK3A per assay name; protocol says GSK3B). In words: GSK3 binders on small-molecule microarrays, primary screen, biochemical, small-molecule microarray, 635 nm fluorescence, GSK3A (AID 1103). Further: the record names both GSK3A and GSK3B. The note with it: small-molecule microarray binding, fluorescence 635 nm; higher = more signal.
Experiment [7] has as its target Epidermal growth factor receptor (Homo sapiens) (UniProt P00533). In words: EGFR binders on small-molecule microarrays, primary screen, biochemical, small-molecule microarray, 635 nm fluorescence (AID 1104).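 Further: score merges 667 nm emission intensity with spot signal to noise over triplicate slides.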 The conditions noted are these: EGFR binding, higher = more signal.
Experiment [8] concerns the target Follistatin-related protein 3 (Homo sapiens) (UniProt O95633). In words: FSTL3 binders on small-molecule microarrays, primary screen, biochemical, small-molecule microarray, 635 nm fluorescence (AID 1105).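 Further: score merges emission near 667 nm and signal to noise per printed spot across three slides.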 The conditions noted are these: FSTL3 binding, higher = more signal.
Experiment [9] concerns the target Dickkopf-related protein 1 (Homo sapiens) (UniProt O94907). Nature of the experiment: DKK1 binders on small-molecule microarrays, primary screen, biochemical, small-molecule microarray, 635 nm fluorescence scan (AID 1106).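 Further: score merges emission near 667 nm with signal to noise over three replicate slides.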 The conditions noted are these: DKK1 binding, higher = more signal.
Experiment [10] relates to Inhibin beta A chain (activin A). In words: INHBA (activin A) binders on microarrays, primary screen, biochemical, small-molecule microarray, 635 nm fluorescence scan (AID 1107).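 Further: mouse activin A protein probed at 4.33 µg/mL on printed slides; score merges bound-protein fluorescence near 667 nm with spot signal-to-noise.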 The note with it: small-molecule microarray binding, higher = more signal.
The subject of experiment [11] is Human papillomavirus type 1a protein E7 (residues 44-93). Nature of the experiment: HPV1a E7 fragment binders on microarrays, primary screen, biochemical, small-molecule microarray, residues 44-93, 635 nm fluorescence (AID 1108).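 Further: E7 fragment applied at 1 µg/mL in TBST for 1 h at 4 C; score combines spot fluorescence with its signal to noise ratio.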 The note with it: small-molecule microarray binding, fluorescence 635 nm; higher = more signal.
Experiment [12] can be described thus: modulators of HCV replicon luciferase signal, primary screen, HCV replication inhibitor project, Huh7 cells, luciferase reporter (AID 1109).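 Further: huh7 hepatoma cells harbouring a luciferase neomycin HCV replicon reporter; luciferase luminescence as measure of HCV replicon replication; test concentration not given here.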 The conditions noted are these: 48 h, higher = more signal. A general note: Replicon systems follow genome replication, usually without infectious particles.
In experiment [13] the target is Left-right determination factor 2 (Homo sapiens) (UniProt O00292). In words: LEFTY2 binders on small-molecule microarrays, primary screen, biochemical, small-molecule microarray, 635 nm fluorescence scan (AID 1110). The note with it: LEFTY2 binding, higher = more signal.
Chain of Left-right determination factor 2 (Homo sapiens) (O00292 whole entry, looked up): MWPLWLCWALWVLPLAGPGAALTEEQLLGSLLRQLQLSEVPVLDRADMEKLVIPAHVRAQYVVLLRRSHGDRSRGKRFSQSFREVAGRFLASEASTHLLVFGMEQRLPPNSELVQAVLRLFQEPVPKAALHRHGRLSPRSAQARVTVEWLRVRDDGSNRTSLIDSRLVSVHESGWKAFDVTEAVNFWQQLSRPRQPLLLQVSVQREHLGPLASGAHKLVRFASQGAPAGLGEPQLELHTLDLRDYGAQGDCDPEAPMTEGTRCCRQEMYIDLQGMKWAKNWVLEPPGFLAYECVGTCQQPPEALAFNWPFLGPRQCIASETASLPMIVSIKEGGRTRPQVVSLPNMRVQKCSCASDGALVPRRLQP
For experiment [14], the target named is Calmodulin-1 (Homo sapiens) (UniProt P0DP23). In words: CALM1 binders on microarrays, EGTA buffer, profiling panel, biochemical, small-molecule microarray, Cy5-labelled CALM1 (AID 1111).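 Further: labelled calmodulin applied in Tris saline Tween buffer holding calcium plus EGTA and DTT.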 The conditions noted are these: Cy5-CALM1 binding fluorescence, higher = more signal.
For experiment [15] the target is unchanged. Nature of the experiment: calcium-bound CALM1 binders on microarrays, profiling panel, artefact control for SMM control-protein annotation, biochemical, small-molecule microarray, Cy5-labelled CALM1, plus calcium (AID 1112).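 Further: score merges spot fluorescence with signal to noise from triplicate slides.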 The note with it: Cy5-CALM1 binding fluorescence, higher = more signal.
Experiment [16] in a line: small-molecule microarray binders of probe aWnt5a, primary screen, biochemical, biotinylated probe, 635/667 nm fluorescence (AID 1113).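 Further: score merges 667 nm fluorescence intensity with signal-to-noise per printed feature.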 The note with it: higher = more signal.
Experiment [17] can be described thus: small-molecule microarray binders of probe aShh, primary screen, biochemical, biotinylated probe, 635/667 nm fluorescence (AID 1114).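 Further: probe is biotin-labelled aShh protein from a stem cell growth factor screen; measures binding of labelled protein to compounds printed on the slide; score merges feature fluorescence at 667 nm with signal-to-noise.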 The conditions noted are these: higher = more signal.
The nature of experiment [18]: small-molecule microarray binders of probe aNog, primary screen, biochemical, biotinylated probe, 635/667 nm fluorescence (AID 1115).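 Further: probe is biotinylated aNog protein used at 0.15 µg/mL for 1 h at 4 C; z-score combines 667 nm fluorescence of each spot with its signal to noise.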 The note with it: higher = more signal.
Experiment [19] has as its target Torsin-1A-interacting protein 1 (Homo sapiens) (UniProt Q5JTV8). In words: LAP1 binders from COS7 cell lysate, primary screen, small-molecule microarray, 635/667 nm fluorescence (AID 1116). The note with it: COS7-hLAP1 lysate binding, 635 nm fluorescence, higher = more signal.
Experiment [20] concerns the target Alpha-bungarotoxin (Bungarus multicinctus) (UniProt P60615). Nature of the experiment: alpha-bungarotoxin binders on microarray, profiling panel, artefact control for SMM control protein annotation, biochemical, small-molecule microarray, Alexa647 label, 635/667 nm fluorescence (AID 1117). The conditions noted are these: alpha-BTX-A647 binding fluorescence, higher = more signal.

SMILES strings stand for the structures. Active and inactive are the calls of the source.

Chain of Fibroblast growth factor 10 (Homo sapiens) (O15520 whole entry, looked up): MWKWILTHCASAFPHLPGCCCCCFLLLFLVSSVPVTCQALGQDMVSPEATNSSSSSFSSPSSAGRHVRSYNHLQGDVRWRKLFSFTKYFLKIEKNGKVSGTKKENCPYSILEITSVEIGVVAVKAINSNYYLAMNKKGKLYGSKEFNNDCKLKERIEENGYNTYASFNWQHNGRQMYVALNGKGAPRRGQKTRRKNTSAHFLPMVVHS
Chain of Torsin-1A-interacting protein 1 (Homo sapiens) (Q5JTV8 whole entry, looked up): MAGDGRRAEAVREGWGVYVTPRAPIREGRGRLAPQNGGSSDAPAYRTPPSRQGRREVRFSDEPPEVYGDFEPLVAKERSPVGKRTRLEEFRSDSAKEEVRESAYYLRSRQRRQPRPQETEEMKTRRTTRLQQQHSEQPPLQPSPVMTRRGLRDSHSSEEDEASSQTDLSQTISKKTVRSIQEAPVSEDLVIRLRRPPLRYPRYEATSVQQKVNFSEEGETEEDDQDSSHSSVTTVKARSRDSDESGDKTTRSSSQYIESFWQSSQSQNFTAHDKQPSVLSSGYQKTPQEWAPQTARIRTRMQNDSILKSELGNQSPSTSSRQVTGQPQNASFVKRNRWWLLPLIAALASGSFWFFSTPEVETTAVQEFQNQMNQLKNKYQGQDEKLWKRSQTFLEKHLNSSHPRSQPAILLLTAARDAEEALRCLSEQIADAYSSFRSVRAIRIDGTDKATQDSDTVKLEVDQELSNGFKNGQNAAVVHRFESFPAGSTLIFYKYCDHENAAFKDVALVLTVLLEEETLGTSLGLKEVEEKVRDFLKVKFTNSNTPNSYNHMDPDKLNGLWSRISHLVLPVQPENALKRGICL
Chain of Dickkopf-related protein 1 (Homo sapiens) (O94907 whole entry, looked up): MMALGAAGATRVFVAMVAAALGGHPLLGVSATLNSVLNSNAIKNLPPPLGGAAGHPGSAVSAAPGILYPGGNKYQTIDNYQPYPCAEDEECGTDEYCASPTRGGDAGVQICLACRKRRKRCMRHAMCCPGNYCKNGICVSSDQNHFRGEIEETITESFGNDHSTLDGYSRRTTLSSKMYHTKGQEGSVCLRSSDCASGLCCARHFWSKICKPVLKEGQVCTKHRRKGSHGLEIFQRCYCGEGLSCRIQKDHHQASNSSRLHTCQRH
Chain of Alpha-bungarotoxin (Bungarus multicinctus) (P60615 whole entry, looked up): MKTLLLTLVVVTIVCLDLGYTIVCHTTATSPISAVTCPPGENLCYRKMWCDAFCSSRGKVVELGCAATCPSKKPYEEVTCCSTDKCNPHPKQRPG
Chain of Epidermal growth factor receptor (Homo sapiens) (P00533 whole entry, looked up): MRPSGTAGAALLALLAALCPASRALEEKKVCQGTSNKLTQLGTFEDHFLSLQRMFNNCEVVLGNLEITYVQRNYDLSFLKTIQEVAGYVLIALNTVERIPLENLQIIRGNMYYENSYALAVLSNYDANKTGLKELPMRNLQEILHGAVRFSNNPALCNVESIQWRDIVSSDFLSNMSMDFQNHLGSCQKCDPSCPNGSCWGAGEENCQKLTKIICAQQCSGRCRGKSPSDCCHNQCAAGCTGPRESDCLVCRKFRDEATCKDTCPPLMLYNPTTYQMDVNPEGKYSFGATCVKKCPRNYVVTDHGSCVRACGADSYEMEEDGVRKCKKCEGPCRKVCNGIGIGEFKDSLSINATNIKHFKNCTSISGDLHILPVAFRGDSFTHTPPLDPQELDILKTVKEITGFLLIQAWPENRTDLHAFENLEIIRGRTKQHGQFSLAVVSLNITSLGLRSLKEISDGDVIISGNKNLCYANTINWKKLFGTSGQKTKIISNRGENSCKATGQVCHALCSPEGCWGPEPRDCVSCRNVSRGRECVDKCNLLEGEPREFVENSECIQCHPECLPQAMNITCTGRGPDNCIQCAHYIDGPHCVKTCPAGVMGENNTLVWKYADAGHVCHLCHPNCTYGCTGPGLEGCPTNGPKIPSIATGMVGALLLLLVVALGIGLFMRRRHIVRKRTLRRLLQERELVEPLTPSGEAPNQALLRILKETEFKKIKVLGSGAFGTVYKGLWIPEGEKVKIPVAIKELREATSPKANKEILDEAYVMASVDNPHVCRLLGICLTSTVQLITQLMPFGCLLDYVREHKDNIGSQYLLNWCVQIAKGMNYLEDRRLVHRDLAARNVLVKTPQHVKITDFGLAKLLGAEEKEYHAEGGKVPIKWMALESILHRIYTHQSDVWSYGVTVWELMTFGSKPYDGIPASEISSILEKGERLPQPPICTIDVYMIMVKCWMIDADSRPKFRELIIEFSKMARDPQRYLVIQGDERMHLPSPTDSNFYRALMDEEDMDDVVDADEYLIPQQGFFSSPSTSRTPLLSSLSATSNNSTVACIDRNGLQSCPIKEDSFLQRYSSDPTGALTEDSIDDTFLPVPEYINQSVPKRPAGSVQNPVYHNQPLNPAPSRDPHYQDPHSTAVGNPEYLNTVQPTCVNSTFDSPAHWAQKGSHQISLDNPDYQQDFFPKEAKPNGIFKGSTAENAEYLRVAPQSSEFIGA
Chain of Follistatin-related protein 3 (Homo sapiens) (O95633 whole entry, looked up): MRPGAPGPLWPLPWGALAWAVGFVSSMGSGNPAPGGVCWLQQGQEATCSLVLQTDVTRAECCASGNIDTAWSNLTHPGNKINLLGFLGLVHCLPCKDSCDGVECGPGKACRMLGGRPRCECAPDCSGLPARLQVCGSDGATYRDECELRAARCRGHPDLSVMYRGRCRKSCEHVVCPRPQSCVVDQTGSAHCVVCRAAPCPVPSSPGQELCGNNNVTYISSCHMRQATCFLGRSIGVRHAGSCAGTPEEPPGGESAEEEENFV

On to `CO[C@H]1O[C@H](CO)[C@@H](OC(=O)Nc2ccccc2)[C@H](OC(=O)Nc2ccccc2-c2ccccc2)[C@H]1OC(=O)Nc1ccccc1-c1ccccc1`, for which the composite z-score is 1.79 in experiment [1]; 0.834 in experiment [2]; 0.91 in experiment [3]; 0.626 in [5]; 1.31 in experiment [6]; -0.165 in experiment [7]. The composite z-score in experiment [8] stood at 0.824; in experiment [9] it was 0.482; in experiment [10], 0.0315; in [11], 1.36; in experiment [13], 0.152; in experiment [14], 2.18. Further, the composite z-score in experiment [15] is 0.438; in [16] it was -0.0735; in experiment [17], 0.366; in experiment [18], 0.767; in experiment [19] it was 2.08; in experiment [20], 2.54. Besides, the z-score in experiment [4] is -2.83 (inactive); in experiment [12], -3.9.
As to `COCCOC(=O)N1C(=O)[C@@]2(c3ccccc31)[C@H](C(=O)Nc1nc3ccccc3s1)[C@H]1C(=O)O[C@H](c3ccccc3)[C@H](c3ccccc3)N1[C@@H]2c1ccc(O)cc1`, the composite z-score was 1.05 in experiment [1]; 0.356 in experiment [2]; 0.361 in experiment [3]; 0.998 in [5]; 1.29 in experiment [6]; 0.534 in experiment [7]. Besides, the composite z-score in experiment [8] came out at 0.775; in [9], 0.709; in [10] it was 0.927; in experiment [11], 1.1; in experiment [13], 1.02; in experiment [14], 1.74. In addition, the composite z-score in experiment [15] stood at 1.07; in [16], 0.0044; in [17], 0.489; in experiment [18], 0.134; in [19], 0.94; in [20], 2.07. Also, the z-score is -1.56 (inactive) in [4] and -2.04 in experiment [12].
`Cc1ccc(S[C@]2(C(=O)NC3CC3)CC(=O)N(Cc3ccccc3C(F)(F)F)[C@@H]2c2ccc(CO)cc2I)cc1`: the composite z-score in [1] is 1.64; in experiment [2] it was 0.913; in experiment [3], 1.1; in experiment [5], -0.28; in [6], -0.0828; in experiment [7], -0.385. In addition, the composite z-score in experiment [8] was -0.292; in experiment [9], -0.425; in experiment [10], 1.72; in [11], 0.33; in experiment [13] it was -0.659; in experiment [14], 0.514. Moreover, the composite z-score is 1.14 in experiment [15]; -0.124 in experiment [16]; 0.188 in experiment [17]; 0.568 in experiment [18]; 0.955 in [19]; 0.0637 in experiment [20]. The z-score in experiment [4] was -2.01 (inactive); in [12], -1.55.
For `CC(C)C[C@@H]1NC(=O)[C@@]23C(=O)N[C@@H](Cc4ccccc4)C2[C@H](C)[C@@]2(C)O[C@H]2C3/C=C/C/C=C\CNC(=O)[C@H](Cc2ccccc2)NC1=O` (stereo not given in full), the composite z-score in experiment [1] is 0.608; in experiment [2] it was -0.117; in [3], -0.417; in experiment [5], 0.286; in experiment [6], 0.151; in [7], 0.137. Moreover, the composite z-score was 0.315 in [8]; 0.335 in experiment [9]; 1.49 in [10]; -1.3 in experiment [11]; 0.534 in experiment [13]; -0.388 in experiment [14]. In addition, the composite z-score was -0.485 in experiment [15]; -0.152 in experiment [16]; -0.2 in experiment [17]; -0.194 in experiment [18]; 0.569 in experiment [19]; 0.792 in [20]. Besides, the z-score in experiment [4] was -0.639 (inactive); in experiment [12] it was -2.08.
As to `CCCNC(=O)[C@@H]1c2ccccc2C(=O)N(Cc2cc(C(F)(F)F)cc(C(F)(F)F)c2)[C@H]1c1ccc(CO)cc1`, the composite z-score was 1.23 in experiment [1]; 0.829 in experiment [2]; 0.803 in [3]; 0.238 in [5]; 0.459 in experiment [6]; -0.112 in [7]. For the same compound, the composite z-score in experiment [8] was 0.268; in [9], -0.196; in experiment [10], 0.0686; in [11] it was 0.35; in [13] it was -0.402; in experiment [14] it was 0.394. The composite z-score in experiment [15] is 0.544; in [16], -0.146; in experiment [17], 0.188; in experiment [18], 0.527; in experiment [19] it was 0.238; in [20] it was 1.22. Moreover, the z-score in [4] was -0.443 (inactive); in experiment [12] it was -0.392.
`COC(=O)C1=CC(CCCO)=CC(C2CC2)N(Cc2cc3c(cc2Br)OCO3)C=C1C(=O)OC` (stereo not given): the composite z-score in experiment [1] was 1.57; in [2], 1.03; in experiment [3], 1.14; in experiment [5], 0.0344; in experiment [6], 0.194; in [7], -0.482. The composite z-score in [8] was 0.0154; in experiment [9], 0.47; in experiment [10], 0.945; in [11] it was 1.36; in experiment [13], -0.998; in [14], 2.27. Besides, the composite z-score was 0.67 in [15]; -0.0269 in [16]; 0.0141 in experiment [17]; 0.842 in [18]; 3.07 in experiment [19]; 1.97 in experiment [20]. The z-score is -0.575 (inactive) in [4] and -0.164 in [12].
